Screening data deposited in PubChem by several laboratories.
AHR activator: human AHR activation; 320,000 tested, 2.5% active; activation, % at 5 µM; P35869; AID 2796; AHR-responsive luciferase reporter cells, luminescence; in the data active means activation above about 47%;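 further: 0% = vehicle wells and 100% = reference agonist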
Target sequence (P35869 whole entry, looked up): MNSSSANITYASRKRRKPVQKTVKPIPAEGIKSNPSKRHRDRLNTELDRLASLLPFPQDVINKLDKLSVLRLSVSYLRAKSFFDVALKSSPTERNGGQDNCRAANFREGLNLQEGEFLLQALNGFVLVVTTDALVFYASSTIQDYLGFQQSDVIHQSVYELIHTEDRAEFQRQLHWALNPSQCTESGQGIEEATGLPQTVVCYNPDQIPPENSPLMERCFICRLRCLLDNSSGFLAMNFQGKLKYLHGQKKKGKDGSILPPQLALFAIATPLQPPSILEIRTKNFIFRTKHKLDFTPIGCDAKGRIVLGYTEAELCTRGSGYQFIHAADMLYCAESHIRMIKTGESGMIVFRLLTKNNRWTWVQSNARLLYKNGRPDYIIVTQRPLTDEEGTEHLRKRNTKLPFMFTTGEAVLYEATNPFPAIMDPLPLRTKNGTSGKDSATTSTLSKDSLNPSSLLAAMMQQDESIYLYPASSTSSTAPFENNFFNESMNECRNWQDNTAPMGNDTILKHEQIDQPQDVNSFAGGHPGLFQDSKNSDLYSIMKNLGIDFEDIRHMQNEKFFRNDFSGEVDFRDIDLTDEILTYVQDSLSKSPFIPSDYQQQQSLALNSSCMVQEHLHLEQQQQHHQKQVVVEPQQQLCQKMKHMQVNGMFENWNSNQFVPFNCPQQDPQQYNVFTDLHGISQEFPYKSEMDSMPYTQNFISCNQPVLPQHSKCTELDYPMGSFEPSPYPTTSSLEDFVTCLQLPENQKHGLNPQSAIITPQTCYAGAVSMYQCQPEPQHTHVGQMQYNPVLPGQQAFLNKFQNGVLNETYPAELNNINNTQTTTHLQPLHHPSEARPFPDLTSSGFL
Bfl-1 A1 inh: inhibitors of the anti-apoptotic protein A1, read as caspase activation | 330,000 tested, 0.066% active | caspase activation, % (no concentration beside the values) | MEF A1-2A-BIM cells, Caspase-Glo 3/7 luminescence, 3 h; percent of clofoctol response, vehicle zero | AID 2462;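 active means over half of replicate activation scores above 10%, or exactly half above 10 with the replicate mean above 10; inconclusive means replicate mean below 10 yet half the replicates above 10; inactive means over half of replicates below 10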
Efflux pump mplx: antifungal efflux pump inhibition, Nile Red retention; S. cerevisiae Candida pump triplex; 330,000 tested, 0.44% active; inhibition, % at 10 µM;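 active means plate passing quality check with inhibition over a set limit, or well fluorescence over plate mean plus 4 SD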;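 further: Nile Red retained in pooled yeast measured as flow cytometry median fluorescence; 0% = buffer negative control and 100% = Enniatin B positive control; higher means more Nile Red kept so more efflux inhibition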
ALR H2O2 inh: inhibitors of human sulfhydryl oxidase ALR | inhibition, % (no concentration beside the values) | 290,000 tested, 3.8% active | purified ALR, DTT oxidation, H2O2 HRP-luminol luminescence | P55789;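 active means mean replicate inhibition above about 79%, with every replicate also reaching it, limit read from the data; inconclusive means only one of the two criteria met; inactive means mean below limit and not every replicate reaching it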
Mot1-301 SUMO: blocks SUMOylation pathway, rescuing yeast Mot1-301 growth. growth rescue, % at 18.8 µM. AID 2716. 320,000 tested, 1% active. S. cerevisiae Mot1-301 growth rescue, ATP luminescence, 38.5C; percent above DMSO median, 100 means doubled;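 active means every valid replicate shows activation above 250% relative to neutral control wells; inactive means the rest, any valid replicate at or below 250%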;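 further: OY570 slx delta 5 strain wells were the positive control but not used for scaling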
VLA-4 inh: inhibition in a human VLA-4 binding assay. VLA-4 expressing cells, ligand binding flow cytometry. inhibition, % (about 7 µM as worked out from the volumes in the protocol). 330,000 tested, 0.2% active; in the data active means inhibition above about 50%
Numbers without * were called inactive; ? = inconclusive; . = not tested or not shown. Hits are enriched below; roughly 7.2% of the tested compounds scored in any of these assays.

SMILES | AHR activator | Bfl-1 A1 inh | Efflux pump mplx | ALR H2O2 inh | Mot1-301 SUMO | VLA-4 inh
O=C1NCCN/C1=C\C(=O)c1ccc(Cl)cc1 | -2 | -2 | 0 | -6 | -9 | 3
CCN(C(=O)CN1CCN(c2ccccc2O)CC1)c1c(N)n(Cc2ccccc2)c(=O)[nH]c1=O | 4 | -1 | 0 | 98* | -13 | 8
CSc1n[nH]c2nc3c(c(=O)n12)C1(CCCC1)Cc1ccccc1-3 | 79* | 0 | 0 | 5 | 9 | 22
Clc1ccc(N/N=C/c2cccnc2)cc1 | 31 | 0 | 0 | 99* | 19 | -16
O=[N+]([O-])c1cccnc1Oc1ccc(F)cc1F | -1 | 1 | 0 | -1 | -12 | 22
Cc1ccc(CN2CCSc3ccc(C(=O)N4CCOCC4)cc32)cc1 | -1 | 0 | 0 | 99* | 6 | 15
O=C1c2ccccc2S(=O)(=O)N1CC1CC(c2ccc(Cl)cc2)=NO1 (centres undefined) | 49* | 0 | 1 | -2 | 308 | 7
O=C1CCC(/C=C/c2ccccc2)=NN1Cc1ccccc1Cl | 10 | 0 | 0 | -14 | 33 | 12
CCCOc1ccc(/C=N/Nc2ccccn2)cc1OC | 35 | -7 | 0 | 4 | -7 | 11
Cc1ccc(N=Nc2c(N)nn3c(N)c(C#N)c(C)nc23)cc1 | 75* | 1 | 0 | 48 | -3 | -2
C=CCn1c(NCc2c[nH]c3ccccc23)nc2ccccc21 | 15 | -1 | 0 | 57 | -16 | 7
Cc1nc(SCc2nc3c([N+](=O)[O-])cccc3[nH]2)c2oc3ccccc3c2n1 | 30 | 17* | 0 | 4 | 11 | -3
CCOC(=O)c1c(-c2ccc(-c3ccccc3)cc2)csc1NC(=O)C1C2CCC(O2)C1C(=O)O (centres undefined) | -6 | 0 | 0 | 96* | -11 | -13
CCNC(=S)N/N=C/c1ccc(OCC(=O)Nc2ccc(C)cc2)cc1 | -4 | 2 | 0 | -46 | 35 | 2
Oc1ccc(/C=N/NC2=NCCCCC2)cc1 | 1 | 0 | 0 | 99* | -14 | 4
CCc1nnc(SCC(=O)Nc2ccccc2Cl)nc1CC | 5 | 0 | 0 | 98* | -7 | -6
CC(=O)Nc1ccc(-c2csc(N/N=C\c3ccncc3)n2)cc1 | 61* | -1 | 0 | 99* | 0 | 27
CCN1CCN(C(=O)Cn2ncc3c2-c2ccccc2OC3)CC1 | 0 | 0 | 0 | -13 | -13 | 8
C[C@@H]1O[C@@H](OC2C(O)C(OCCc3ccc(O)c(O)c3)OC(CO)C2OC(=O)/C=C/c2ccc(O)c(O)c2)[C@H](O)[C@H](O)[C@H]1O (some centres undefined) | 0 | 0 | 0 | 99* | 101 | 0
Cc1cccc(C(=O)Nc2cccc(-c3ccc4nncn4n3)c2)c1 | 12 | -1 | 0 | 2 | 10 | 2
Cc1cc(C)cc(Nc2cc(C)nc3nc(C)nn23)c1 | 51* | 0 | 0 | -6 | 1 | 12
CN(Cc1ccccc1Br)C(=O)CSc1nnnn1C1CC1 | 22 | 1 | 0 | -2 | 6 | 0
CC(=O)c1cc(C(=O)Nc2ccc(C(=O)O)cc2)oc1C | 1 | 1 | 0 | 19 | . | -10
COc1cc(CNn2cn[nH]c2=S)cc(Cl)c1OCc1ccc(F)cc1 | 87* | 0 | 0 | 97* | 31 | 11
Nc1ccccc1-c1nnc(-c2ccccc2N)n1N | 48* | -8 | 0 | -1 | 73 | 10
SMILES | AHR activator | Bfl-1 A1 inh | Efflux pump mplx | ALR H2O2 inh | Mot1-301 SUMO | VLA-4 inh
COc1ccc(-c2cn[nH]c2-c2ccc(OC)cc2O)cc1 | 2 | -1 | 0 | 97* | -18 | -4
O=C(NNC(=O)c1cccs1)c1ccc(Cl)c(Cl)c1 | -4 | -1 | 0 | -12 | 161 | -1
COc1ccc(/C(C)=N/Nc2nc3ccccc3nc2C)cc1OC | 77* | 0 | 0 | 64 | -17 | 16
CC(NC(=O)CSc1nc(=O)cc(N)n1CCc1ccccc1)c1ccccc1 (centres undefined) | 4 | 0 | 0 | . | -7 | 5
Cc1ccc(NNC(=O)c2c(C)noc2C)cc1Cl | 2 | -2 | 0 | 53 | 181 | 1
CCN(CC)CCNC(=O)Cn1nc(-c2ccccc2)c2ccccc2c1=O | 10 | 1 | 0 | 0 | 5 | 0
O=C1CCN(CCc2ccccc2)CCN1[C@H](CSc1ccc(Br)cc1)c1ccccc1 | 16 | 0 | 0 | . | 7 | 24
CSC(=S)N/N=C/c1ccc(N(C)C)cc1 | 51* | -2 | 0 | 5 | 0 | 12
O=C(NCc1ccc2c(c1)OCO2)c1nc(S(=O)(=O)Cc2ccccc2)ncc1Cl | 2 | . | 0 | 99* | . | -16
Cc1ccc(CNC(=O)c2nnn(CC(=O)Nc3cccc(C)c3C)c2N)cc1 | -1 | 0 | 0 | 2 | 11 | 11
O=S1(=O)CC=C(CSC(=S)NC2CCS(=O)(=O)C2)C1 (centres undefined) | 0 | 1 | 0 | 99* | -9 | 8
COc1ccc(NS(=O)(=O)c2cccc(C(=O)NCC3CCCO3)c2)cc1 (centres undefined) | 2 | 0 | 0 | -11 | 23 | 0
COc1cccc(CNc2ccc(S(=O)(=O)N3CCCC3)cn2)c1 | 3 | 1 | 0 | -2 | 4 | -11
Cc1ccc(N(C(=O)CNC(=O)c2ccco2)C(C(=O)NC2CCCCC2)c2cccnc2)cc1 (centres undefined) | 9 | 1 | 0 | -2 | -2 | 5
c1ccc2c(CSc3ncnc4nc[nH]c34)cccc2c1 | 21 | 0 | 0 | 98* | 295* | 10
COc1ccc(Nc2nc(Nc3ccc(OC)cc3)nc(-n3[nH]c(=O)c(C)c3C)n2)cc1 | 21 | 0 | 0 | 84* | 7 | -10
Clc1ccc(CNc2nnnn2-c2ccccc2)c(Cl)c1 | 2 | 1 | 0 | -1 | -26 | 4
Cc1ccccc1-c1noc(-c2ccc(O)cc2)n1 | 59* | -6 | 0 | -3 | -71 | 23
CCN(CC)c1nc2cc(OC)ccc2cc1C#N | 2 | 0 | 0 | 17 | 0 | -154
CCN1c2ccccc2-c2nc3ccccc3n2C1c1cccs1 (centres undefined) | 25 | 0 | 0 | 58 | 103 | 17
COc1ccc2c(c1)c(C(=O)CNc1nc(C)cs1)c(C)n2C | 45 | 0 | 0 | 98* | 135 | 12
Cc1cc(NC(=O)CN2C(=O)NC(C)(c3ccc(Cl)cc3)C2=O)no1 (centres undefined) | 0 | 0 | 0 | -9 | 33 | -20
Cc1ccc(-c2nc(CS(=O)CC(=O)NCCCN3CC(C)CC(C)C3)c(C)o2)cc1 (centres undefined) | 1 | 0 | 0 | 99* | 114 | -1
O=C(COc1ccc(/C=N/NC(=O)c2cc3ccccc3o2)cc1Br)Nc1ccccc1 | 3 | 27* | 0 | . | -23 | 27
COC(=O)c1cc(NC(=O)CSc2nnc(CN3CCOCC3)n2C)ccc1Cl | -5 | 0 | 0 | -4 | 3 | 6
Cc1nn2c(-c3ccccc3)ccnc2c1Br | 74* | 0 | 0 | -2 | 18 | 11
COc1ccc(/C=C/C(=O)c2ccc(OC)cc2OC)cc1 | -3 | 0 | 0 | 94* | 5 | 19
COc1ccc(-c2cn(-c3ccccc3)nc2CO)cc1 | 8 | 1 | 0 | 97* | -2 | 6
COCc1ccc(C(=O)N2CCCC(C(=O)c3cc(F)ccc3F)C2)s1 (centres undefined) | 1 | -1 | 1 | -3 | -5 | -13
